From PubChem BioAssay
Only some compounds are listed: those with a hit (about 14% of all), similar ones and a draw of the others.
HCMV antiviral = inhibitors of human cytomegalovirus. AID 1259415. activity change, negative = inhibition, % at 57.5 µM. actives 4.5% (n = 410,000). HFF cells, HCMV-luciferase reporter, 72 h; active compounds read low; in the data active means activity change below about -60%; inconclusive means no clear call, values can overlap the other calls; inactive means above about -39%
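Two-dose cell screen: HFF monolayers treated with compounds and infected with luciferase-expressing HCMV at 1 PFU/cell, 72 h at 37C, then lysed for luciferase measurement.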
FBPA Giardia inh = Giardia lamblia aldolase inhibition; purified Giardia FBPA; Potency, µM (doses to about 59.6 µM), for inactives: at the top dose activity, negative = inhibition, hits mostly inhibitors; actives 0.71% (n = 290,000); further: potency means the concentration at half of the fitted maximal effect; nearly all actives have a fitted effect of over 55% in size
Target sequence (A8B2U2 whole entry, looked up): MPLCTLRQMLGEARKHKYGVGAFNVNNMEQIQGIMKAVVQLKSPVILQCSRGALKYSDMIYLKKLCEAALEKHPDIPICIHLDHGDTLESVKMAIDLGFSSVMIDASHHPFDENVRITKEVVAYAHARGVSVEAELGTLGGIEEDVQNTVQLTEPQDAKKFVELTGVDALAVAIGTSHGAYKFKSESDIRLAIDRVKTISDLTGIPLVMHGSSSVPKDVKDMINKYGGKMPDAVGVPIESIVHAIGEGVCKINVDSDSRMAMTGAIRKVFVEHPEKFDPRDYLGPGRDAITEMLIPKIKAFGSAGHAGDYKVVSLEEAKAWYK
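40 nM FBPA preincubated 10 min at RT with compound (up to 57.5 uM final), then substrate plus GAPDH/TPI/NAD/arsenate coupling and diaphorase/resazurin added. Fluorescence read after 20 min at RT, 525/598 nm.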
Sm TGR block = blocks Schistosoma mansoni thioredoxin glutathione reductase; purified TGR, DTNB reduction, TNB absorbance 405 nm; AID 485364; actives 3% (n = 360,000); Potency, µM (highest dose often 114 µM), for inactives: top-dose activity change, negative = inhibition, usual class: inhibitors; Q962Y6; further: potency means the concentration at half of the fitted maximal effect; nearly all actives have a fitted effect of over 60% in size
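TGR 20 nM + NADPH 100 uM (dispensed conc.), cpd preinc 15 min RT; start with NADPH (500 uM addition) then DTNB (15 mM addition). Kinetic TNB absorbance, 405 nm filter. Four-parameter Hill fit across titration.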
Pf growth 96h = inhibits malaria parasite growth, 96 h; P. falciparum luciferase reporter growth, 96 h; Potency, µM (series often up to 28.7 µM), for the others: at the top dose activity change, negative = inhibition, usual class: inhibitors; actives 6.9% (n = 320,000); AID 504834; further: potency means the concentration at half of the fitted maximal effect
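Infected RBCs, 2% Hct / 0.05% parasitemia final; luciferase-reporter P. falciparum; cpd 96 h, 37 C, 5% CO2; luciferase detection reagent; luminescence.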
Pf growth 48h = P. falciparum growth inhibition at 48 hours (one generation) | P. falciparum luciferase growth in erythrocytes, 48 h | Potency, µM (top dose mostly 28.7 µM), for the others: top-dose activity change, negative = inhibition, most hits filed as inhibitors | actives 5.9% (n = 310,000) | AID 504832; further: potency means the concentration at half of the fitted maximal effect
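Parasite viability was followed by luminescence of a genomically integrated firefly luciferase. Cultures held 0.1% parasitemia at 2% hematocrit (final), incubated under 5% CO2 at 37 C.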
* marks the source's active call; other numbers are inactive results; ? = inconclusive; nt = no result shown. Unless noted, the call rests on the fitted dose curve; in most records, active means well fitted curve in the direction sought with a large enough effect; inconclusive means small, poorly fitted or top-dose-only effect, or another doubt; inactive means no such curve, though single readings can be large; an effect the other way counts as inactive or inconclusive. On the % scale 0 is the no-effect control and ±100 the full control effect.

SMILES	HCMV antiviral	FBPA Giardia inh	Sm TGR block	Pf growth 96h	Pf growth 48h
CC1=C(C(=O)OCc2ccc3c(c2)OCO3)C(c2ccc(F)cc2)NC(=O)N1 (centres undefined)	nt	0%	-30%	3%	21%
CCCCCCSc1ccc([C@@H]2[C@@H]3C(=O)N(C)C(=O)[C@@H]3[C@]3(C(=O)OC)CCCCN23)cc1	4	nt	nt	nt	nt
O=C1S/C(=C\C=C\c2ccco2)C(=O)N1c1ccccc1	-34	-25%	45µM*	109%	26%
O=c1c2c(nc3c(-c4cccc5ccccc45)c[nH]n13)CCC2	-3	-13%	-9%	6%	16%
CCN1CCN(CCNC(=O)c2ccc3nc(-c4cccc(C)c4)c(-c4cccc(C)c4)nc3c2)CC1	-109*	nt	-12%	?	?
c1ccc(OCc2noc(CN3CCC(C4CCCCC4)C3)n2)cc1 (centres undefined)	-61*	5%	-9%	1%	?
Cc1cccc(N2C(=O)CSC23C(=O)N(Cc2cccc(C(F)(F)F)c2)c2ccccc23)c1 (centres undefined)	-70*	nt	8%	nt	nt
COc1ccc(O)c(CN2CCCC(N3CCc4ccccc4C3)C2)c1 (centres undefined)	62	-11%	-9%	?	12µM*
CN(C)c1nc(=NCc2ccco2)ss1	nt	?	5%	2.6µM*	?
COc1cc(/C=C2/C(=O)NN(c3cccc(Cl)c3)C2=O)cc(OC)c1O	34	-18%	?	?	-8%
CCCOC(=O)C1[C@H]2C(=O)N(Cc3ccco3)C[C@]23C=C[C@H]1O3 (some centres undefined)	11	-3%	25µM*	-16%	6%
COc1ccc(S(=O)(=O)N2CCC(C(=O)Nc3ccc(S(=O)(=O)N4CCCC4)cc3)CC2)cc1OC	-18	nt	3%	4.7µM*	?
OCc1ccccc1O	nt	5%	nt	?	-8%
OC[C@@H](O)[C@H](O)C(/C=N/Nc1ccccc1)=N\Nc1ccccc1	65	-15%	20µM*	-17%	-7%
CCC(C)NC(=O)c1ccc(CSCc2cccc(F)c2)o1 (centres undefined)	18	3%	-6%	?	nt
Cc1ccc(N(C(=O)Cn2nnc(-c3ccc(C)o3)n2)C(C(=O)NC2CCCC2)c2ccncc2)cc1 (centres undefined)	-4	nt	3%	10µM*	0%
CCC12CN3CC(CC)(CN(C1)C3c1ccc(OCc3ccccc3)cc1)C2=O (centres undefined)	15	nt	1%	nt	nt
O=C(C1=C[C@@H](c2ccccc2)C[C@@H](OCCCCO)O1)N1CCN(Cc2ccc3c(c2)OCO3)CC1	17	1%	-23%	?	?
COc1ccc(Br)cc1/C=N/NC(=O)c1ccco1	-26	-4%	3%	-8%	18%
COc1cccc(CN(C)C(=O)c2cccc(NC(=O)CC3SC(N4CCCCC4)=NC3=O)c2)c1OC (centres undefined)	-24	nt	-7%	9.3µM*	10µM*
COc1ccc(OC)c(S(=O)(=O)N2CCC(C(=O)NCCC3=CCCCC3)CC2)c1	-4	0%	-2%	-19%	13µM*
O=C(/C(=C(\[O-])c1ccccc1)[n+]1ccc2ccccc2c1)c1ccccc1	49	?	-25%	13µM*	?
O=C(O)/C=C/C(=O)Nc1ccccc1-c1ccccc1NC(=O)/C=C/C(=O)O	-15	-2%	8.9µM*	?	0%
C=C[C@H](CC(C)C)N(Cc1ccccc1)S(=O)(=O)N(Cc1ccc(OC)cc1)[C@H](C=C)CC(C)C	-9	nt	1%	?	5.2µM*
Cc1ccc(C2CC(c3cccs3)=NN2S(=O)(=O)c2ccc(C)cc2)cc1 (centres undefined)	?	-2%	-2%	2.9µM*	?
SMILES	HCMV antiviral	FBPA Giardia inh	Sm TGR block	Pf growth 96h	Pf growth 48h
COc1ccc(-c2cc(C(=O)Oc3ccc([N+](=O)[O-])cc3)c3ccccc3n2)cc1	103	-9%	2%	13µM*	-4%
CC(C)C[C@H](NC(=O)[C@@H](Cc1c[nH]c2ccccc12)NC(=O)[C@H](Cc1ccc(O)cc1)NC(=O)[C@H](CO)NC(=O)[C@H](Cc1c[nH]c2ccccc12)NC(=O)[C@H](Cc1cnc[nH]1)NC(=O)[C@@H]1CCC(=O)N1)C(=O)N[C@@H](CCCN=C(N)N)C(=O)N1CCC[C@H]1C(=O)NCC(N)=O	nt	4%	nt	nt	nt
CN(C)c1ncc2nc(-c3ccccc3)c(=O)n(Cc3cccs3)c2n1	nt	6%	nt	nt	nt
CC1=NN(C(N)=S)C(=O)C1N=Nc1ccc(Br)cc1 (centres undefined)	86	?	-8%	?	9.3µM*
CCOc1cc(/C=C(\C#N)C(N)=O)ccc1OS(=O)(=O)c1ccccc1	?	-23%	-12%	-11%	3%
CCOC(=O)N1CCN(C(=O)CN(C2CCCCC2)S(=O)(=O)c2ccc(C)cc2)CC1	11	8%	20%	-4%	10µM*
O=S(=O)(NCc1ccc(F)cc1)c1cccc(S(=O)(=O)N2CCOCC2)c1	1	-1%	-2%	-21%	nt
CC(=O)c1ccc(OCCCC(=O)N2CCN(S(=O)(=O)c3ccc(C(C)C)cc3)CC2)cc1	?	nt	6%	5.2µM*	9.3µM*
CC(=O)N1CCC[C@@]2(CCN(Cc3cc(C(F)(F)F)cc(C(F)(F)F)c3)C2)C1	nt	5%	nt	nt	nt
COc1cc(OC)cc(C(=O)NCCNC(=O)c2ccccn2)c1	-14	-9%	-4%	19%	-5%
Brc1cccc(CN2CCCCCC2)c1	0	-26%	3%	-17%	9%
CC(C)(C)c1ccc(C2Sc3ccccc3NC3=C2C(=O)c2ccccc23)cc1 (centres undefined)	-104*	nt	-3%	nt	nt
CCOc1ccc(C(=O)NCCN2CCCCC2)c(OCC)c1	-9	-3%	-25%	89%	?
CC(=O)O[C@]1(C(C)=O)CC[C@H]2[C@@H]3C=C(C)C4=CC(=O)CC[C@@H]4[C@H]3CC[C@@]21C	40	nt	?	?	13µM*
Cc1ccc(-n2c(SCC(=O)N3CCCc4ccccc43)nnc2-c2cccnc2)c(C)c1	?	4%	1%	-19%	?
CC(C)(C)c1cc(NCCCn2ccnc2)n2ncc(-c3ccccc3)c2n1	-26	0%	17%	?	?
CC(NC(=O)Nc1ccc(O)cc1)(C(F)(F)F)C(F)(F)F	-3	?	-34%	?	?
COc1ccc(CCNC(=O)c2cc(S(=O)(=O)N3CCCCCC3)ccc2OC)cc1OC	-17	nt	-25%	13µM*	?
Cc1ccc(S(=O)(=O)NN2CCCCCC2)cc1	-15	nt	nt	nt	nt
CCOC(=O)c1c(S(=O)(=O)NCC(=O)Nc2ccccc2OC)c(C)n(C)c1C	?	0%	-3%	-7%	3%
O=C(NN=C1c2ccccc2-c2ccccc21)c1ccccc1Br	-21	-12%	4%	37%	10%
COc1ccc2oc3cc(C)[n+]([O-])c(-c4ccc(Cl)cc4)c3c2c1	-91*	1%	1%	?	-4%
CCOC(=O)/C(=N/Nc1ccccc1OC)N1CCCc2ccccc21	-1	0%	40µM*	?	?
